Compound activity: PubChem, National Center for Advancing Translational Sciences (NCATS)
SW480 rereplic: DNA re-replication induction in SW480 cells; SW480 DNA re-replication, Hoechst DNA content imaging, 48 h; Potency, µM (top dose mostly 46.1 µM), without a hit: at the highest dose re-replication activation, most hits filed as activators; 1.8% of 340,000 active; AID 624297; further: % of control where 0% means no effect; nearly all actives have a fitted effect of over 55% in size
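SW480 cells exposed to compounds for 48 hr at 37 C, 5% CO2, then Hoechst-stained 40 min. Nuclear DNA content imaged by fluorescence scanning (405 nm excitation, 500-530 nm emission); re-replication scored as increased high-intensity nuclei.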
ELG1 repair inh: ELG1-dependent DNA repair inhibition. HEK293T ELG1-luciferase reporter, luminescence, 16 h; DNA damage induced by 5-fluorouridine. Potency, µM (series often up to 46.1 µM), inactives show at the highest dose activity change, negative = inhibition, usual class: inhibitors. 2.3% of 330,000 active. AID 504467; further: on the % scale 0 is the no-effect control and ±100 the full control effect; nearly all actives have a fitted effect of over 55% in size
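HEK293T cells expressing luciferase-tagged ELG1 (2,000/well) received 5-Fluorouridine plus compound or DMSO for 16 hr at 37 °C. Luciferase was read by ONE-Glo luminescence after 30 min at room temperature.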
MCF10A rerep: induces DNA re-replication in MCF 10a normal breast cells | MCF 10A DNA re-replication, Hoechst nuclear intensity, 48 h | Potency, µM (doses to about 46.1 µM), without a hit: top-dose activity, positive = re-replication, hits mostly activators | 2.9% of 350,000 active; further: % of control where 0% means no effect; nearly all actives have a fitted effect of over 50% in size
Gal4-VP16 FLuc: inhibits Gal4-VP16 luciferase reporter, ROR gamma counter-screen | Potency, µM (doses to about 53.6 µM), for the others: at the top dose activity, negative = inhibition, usual class: inhibitors | Drosophila S2 Gal4-VP16 UAS-luciferase, luminescence, 20 h | 3.5% of 310,000 active;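 further: Gal4-VP16 expression switched on by copper sulfate through the metallothionein promoter; on the % scale 0 is the no-effect control and ±100 the full control effect; nearly all actives have a fitted effect of over 50% in size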
RORgamma inh: blocks mouse ROR gamma transcriptional activity; Drosophila S2 Gal4-RORgamma UAS-luciferase reporter, 20 h; Potency, µM (series often up to 53.6 µM), inactives show at the highest dose activity change, negative = inhibition, actives largely listed as inhibitors; 5.4% of 310,000 active; AID 2551; further: on the % scale 0 is the no-effect control and ±100 the full control effect; nearly all actives have a fitted effect of over 60% in size
Target sequence (P51450 whole entry, looked up, the tested form may be a part): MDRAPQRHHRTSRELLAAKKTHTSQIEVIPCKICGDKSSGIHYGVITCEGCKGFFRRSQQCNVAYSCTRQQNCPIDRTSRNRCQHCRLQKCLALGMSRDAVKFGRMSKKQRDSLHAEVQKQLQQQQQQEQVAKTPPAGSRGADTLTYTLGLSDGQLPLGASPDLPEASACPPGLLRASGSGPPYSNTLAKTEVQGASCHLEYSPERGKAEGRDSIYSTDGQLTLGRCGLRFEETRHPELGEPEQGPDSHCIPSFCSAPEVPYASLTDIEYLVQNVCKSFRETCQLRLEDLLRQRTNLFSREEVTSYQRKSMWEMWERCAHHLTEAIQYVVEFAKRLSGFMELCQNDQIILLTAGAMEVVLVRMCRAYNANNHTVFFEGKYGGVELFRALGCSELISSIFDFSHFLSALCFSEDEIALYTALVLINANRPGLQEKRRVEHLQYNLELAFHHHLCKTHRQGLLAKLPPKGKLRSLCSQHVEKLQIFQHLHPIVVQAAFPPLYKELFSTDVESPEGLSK
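Luciferase reporter read in Schneider cells carrying Gal4-RORγ (mouse) and UAS-Photinus luciferase; cells given compound 1 h before 700 uM copper sulfate induction, then incubated 20 h at ambient temperature.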
Starred values were filed as active, the others as inactive; [ ] = dose if it differs, or a comment. Hits are enriched below; roughly 10% of the tested compounds scored in any of these assays. The call rests on the fitted dose curve; in most records, active means well fitted curve in the direction sought with a large enough effect; inconclusive means small, poorly fitted or top-dose-only effect, or another doubt; inactive means no such curve, though single readings can be large; an effect the other way counts as inactive or inconclusive. Potency means the concentration at half of the fitted maximal effect.

What do the screens show for `O=C(COC(=O)c1cc(-c2ccccn2)nc2ccccc12)Nc1ncc(C(F)(F)F)cc1Cl`?
SW480 rereplic: -5%; ELG1 repair inh: inconclusive; MCF10A rerep: 17%; Gal4-VP16 FLuc: -7%; RORgamma inh: 18%

Results for COc1ccc(-c2csc(N3CCN(S(=O)(=O)c4ccc5c(c4)NC(=O)CO5)CC3)n2)cc1 ?
SW480 rereplic: 9.2µM*; ELG1 repair inh: inconclusive; MCF10A rerep: 33%; Gal4-VP16 FLuc: -2%; RORgamma inh: -3%

What do the screens show for `COc1ccc(/C=C2/SC(=S)N(CCC(=O)N3CCN(C)CC3)C2=O)cc1`?
SW480 rereplic: inconclusive; ELG1 repair inh: 6%; MCF10A rerep: inconclusive; Gal4-VP16 FLuc: 19%; RORgamma inh: 10µM*

Results for Cc1ccc(S(=O)(=O)Nc2ccc(C(=O)N3CCCC3)cc2)c(C)c1NS(C)(=O)=O ?
SW480 rereplic: -12%; ELG1 repair inh: 5%; MCF10A rerep: -1%; Gal4-VP16 FLuc: -4%; RORgamma inh: -7%

Results for Cc1ccc(/C=C/C(=O)c2cc(Br)ccc2OC(=O)c2ccco2)cc1 ?
SW480 rereplic: inconclusive; ELG1 repair inh: inconclusive; MCF10A rerep: 16µM*; Gal4-VP16 FLuc: 2%[0.365 µM]; RORgamma inh: inconclusive

What do the screens show for `COc1ccc(-c2cc(-c3ccc(C)cc3)n[nH]2)c(O)c1`?
SW480 rereplic: inconclusive; ELG1 repair inh: inconclusive; MCF10A rerep: 26%; Gal4-VP16 FLuc: 20µM*; RORgamma inh: 2.5µM*

What do the screens show for `Cc1ccc(S(=O)(=O)N2CCCCC2)cc1C(=O)OC(C)C(=O)NCC1CCCCC1` (centres undefined)?
SW480 rereplic: -5%; ELG1 repair inh: 2%; MCF10A rerep: inconclusive

What do the screens show for `COc1cc(C)nc(NC(=S)N(C)C(=O)c2ccccc2)n1`?
SW480 rereplic: 3%; ELG1 repair inh: -13%; MCF10A rerep: 0%; Gal4-VP16 FLuc: 8%; RORgamma inh: 17%

How did COc1ccc(C(=O)Oc2c(CN3CCOCC3)cc(Cl)c3cccnc23)cc1 do in these assays?
SW480 rereplic: inconclusive; ELG1 repair inh: inconclusive; MCF10A rerep: inconclusive; Gal4-VP16 FLuc: 6.3µM*; RORgamma inh: 6.3µM*

What do the screens show for `c1ccc(N2CCN(c3nc(-c4cccs4)nc4ccccc34)CC2)cc1`?
SW480 rereplic: -1%; ELG1 repair inh: -23%; MCF10A rerep: 23µM*; Gal4-VP16 FLuc: -5%; RORgamma inh: -13%

What do the screens show for `O=C(Nc1nnc(C2=COCCO2)o1)c1ccc([N+](=O)[O-])cc1`?
SW480 rereplic: -8%; ELG1 repair inh: -1%; MCF10A rerep: 8%; Gal4-VP16 FLuc: 0.89µM*; RORgamma inh: 1.1µM*

What do the screens show for `COc1ccc(S(=O)(=O)N2CCN(C(=O)C3CCCCC3)CC2)cc1`?
SW480 rereplic: -1%; ELG1 repair inh: 1%; MCF10A rerep: -4%; Gal4-VP16 FLuc: inconclusive; RORgamma inh: inconclusive

How did COc1cccc(OC)c1C(=O)NC(=O)NNc1cc(C(F)(F)F)cc(C)n1 do in these assays?
SW480 rereplic: 1%; ELG1 repair inh: 9%; MCF10A rerep: 3%; Gal4-VP16 FLuc: 6%; RORgamma inh: 20%

What do the screens show for `CCN(c1ccccc1)S(=O)(=O)c1ccc(C(=O)Nc2cccc(NC(C)=O)c2)cc1`?
SW480 rereplic: 29%; ELG1 repair inh: inconclusive; MCF10A rerep: 5%

How did CCN(CC)C(=O)Cn1cc(S(=O)(=O)CC(=O)Nc2ccc(F)cc2)c2ccccc21 do in these assays?
SW480 rereplic: -3%; MCF10A rerep: -4%

How did CCOc1c(Br)cc(CNc2ccc3c(c2)OCCO3)cc1OC do in these assays?
SW480 rereplic: 5.8µM*; ELG1 repair inh: inconclusive; MCF10A rerep: 1.3µM*; Gal4-VP16 FLuc: -3%; RORgamma inh: -23%

How did CC1(NC(=O)c2cccc(S(=O)(=O)N3CCN(c4ccc(F)cc4)CC3)c2)CCS(=O)(=O)C1 (centres undefined) do in these assays?
SW480 rereplic: -3%; ELG1 repair inh: -7%; MCF10A rerep: 2%
